Our source for the outcome and AC50 values is PubChem BioAssay (EPA / NIEHS).

Read-out in test [1]: E-selectin (Homo sapiens) (UniProt P16581)
Nature of the test: BSK_SAg_Eselectin: BioMAP Diversity Plus: SAg Assay for Eselectin Biomarker Activity (AID 2283091). The note with it: primary human HUVEC with PBMC; actives raise or lower the signal. Summed up: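 E-selectin ELISA readout at 24 h post-dosing in human umbilical vein endothelial cell/PBMC co-culture; gain or loss of signal fitted relative to DMSO baseline.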

Read-out in test [2]: Monokine induced gamma interferon (MIG), CXCL9 (gene 4283)
Put plainly: BSK_SAg_MIG: BioMAP Diversity Plus: SAg Assay for Monokine induced gamma interferon (MIG) Biomarker Activity (AID 2283092). The note with it: primary human HUVEC with PBMC; actives raise or lower the signal. Summed up:
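ELISA readout of MIG/CXCL9; primary human umbilical vein endothelial cells co-cultured with peripheral blood mononuclear cells; 24 h post-dose; gain/loss fit vs DMSO baseline.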

The nature of test [3]: BSK_SAg_PBMCCytotoxicity: PBMC Cytotoxicity Assessment in the BioMAP Diversity Plus: SAg Assay (AID 2283093).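 Further: PBMC viability measured as Alamar Blue reduction fluorescence at 546/580 nm; fitted both ways against DMSO so a hit may be loss or gain of signal.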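 On AC50: PBMC superantigen activated with SEB plus TSST-1 one hour after compound addition.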 The note with it: primary human HUVEC with PBMC. Summed up: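 Alamar Blue reduction (6 h, 546/580 nm) reports PBMC cytotoxicity after 90 h superantigen activation (SEB, TSST-1; 20 ng/mL final each) with 1 h compound pre-treatment. Gain or loss of signal fitted versus DMSO.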

Read-out in test [4]: Interleukin-8 (IL8), CXCL8 (gene 3576)
Put plainly: BSK_SAg_IL8: BioMAP Diversity Plus: SAg Assay for Interleukin-8 (IL8) Biomarker Activity (AID 2283094). The note with it: primary human HUVEC with PBMC; actives raise or lower the signal. Summed up: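 Chemicals were dosed onto a human endothelial–PBMC co-culture, and IL-8 was quantified by ELISA after 24 h. Both increases and decreases were fitted relative to DMSO.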

Test [5] can be described thus: BSK_SAg_Proliferation: Cell Proliferation Assessment in the BioMAP Diversity Plus: SAg Assay (AID 2283095).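 Further: relative cell number as total protein by SRB absorbance in sub-confluent culture.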 The note with it: primary human HUVEC with PBMC. The essentials: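 Absorbance of sulforhodamine B at 560 nm reports total protein in a human vascular endothelial/PBMC co-culture after 96 h chemical exposure. Gain or loss of signal is fitted in both directions against DMSO.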

Test [6] can be described thus: BSK_SAg_SRB: Viability Assessment in the BioMAP Diversity Plus: SAg Assay (AID 2283096).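 Further: cells read one day after compound addition; hits may be either gain or loss of signal compared with DMSO.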 The note with it: primary human HUVEC with PBMC. The essentials:
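This overt-cytotoxicity endpoint quantifies protein in human endothelial/PBMC co-cultures at 24 h using SRB absorbance (560 nm) after trichloroacetic acid fixation. Values reflect signal change from the DMSO negative control, fitted bidirectionally.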

Test [7] addresses Cytochrome P450 3A4 (Homo sapiens) (UniProt P08684). Nature of the test: NVS_ADME_hCYP3A4: NovaScreen (NVS) CYP450-related Enzyme Activity (ADME) Assay for human CYP3A4 (AID 2283110; active means hit-call score of the fitted dose curve at least 0.9, where 1 is the maximum). The essentials:
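Activity is derived from decreased fluorescence intensity relative to acetonitrile, measured 0.33 hour after dosing insect-cell-expressed CYP3A4 in a cell-free format. Screening used 10 uM in duplicate before concentration-response follow-up.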

Test [8] concerns the target human Acid Phosphatase 1 (ACP1), ACP1 (gene 52) (UniProt P24666). Nature of the test: NVS_ENZ_hACP1: NovaScreen (NVS) Enzymatic Assay for human Acid Phosphatase 1 (ACP1) (AID 2283136; active means hit-call score of the fitted dose curve at least 0.9, where 1 is the maximum). Summed up: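 Cell-free fluorescence read-out of phosphatase activity, substrate and product separated by mobility shift, taken 1.5 h after compound addition; protein produced in Sf9. Single 25 uM duplicate screen, followed by concentration series for actives, scored as signal loss relative to DMSO.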

Test [9] concerns the target human AKT serine/threonine Kinase 1 (AKT1), AKT1 (gene 207) (UniProt P31749). Put plainly: NVS_ENZ_hAKT1: NovaScreen (NVS) Enzymatic Assay for human AKT serine/threonine Kinase 1 (AKT1) (AID 2283138; active means hit-call score of the fitted dose curve at least 0.9, where 1 is the maximum). Summed up: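 Compounds were first tested in duplicate at 25 uM, and those passing a threshold such as 30% inhibition were run in concentration-response to a maximum of 50 uM. Enzyme activity was measured after 1 h by fluorescence following substrate/product mobility-shift separation.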

Test [10] deals with human Caspase 5 (CASP5), CASP5 (gene 838) (UniProt P51878). Nature of the test: NVS_ENZ_hCASP5: NovaScreen (NVS) Enzymatic Assay for human Caspase 5 (CASP5) (AID 2283137; active means hit-call score of the fitted dose curve at least 0.9, where 1 is the maximum). The essentials: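 Chemicals were first tested in duplicate at 25 uM against recombinant caspase 5 from E. coli. Activity was read by fluorescence intensity 2 hours after dosing. Those passing a preset inhibition threshold were retested in singleton concentration-response up to 50 uM.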

The target of test [11] is human Beta-secretase (BACE), BACE1 (gene 23621) (UniProt P56817). Put plainly: NVS_ENZ_hBACE: NovaScreen (NVS) Enzymatic Assay for human Beta-secretase (BACE) (AID 2283140; active means hit-call score of the fitted dose curve at least 0.9, where 1 is the maximum;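 further: hits are inhibitors that reduce fluorescent substrate signal versus DMSO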). Summed up: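 Fluorescence intensity read-out of protease activity defines this endpoint; signal loss relative to DMSO baseline marks inhibition. Recombinant enzyme from SF9 cells, cell-free format, 1 h exposure. Single-concentration duplicate screen (25 uM) precedes concentration-series follow-up.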

The target in test [12] is Cytochrome P450 2C19 (Homo sapiens) (UniProt P33261). Put plainly: NVS_ADME_hCYP2C19: NovaScreen (NVS) CYP450-related Enzyme Activity (ADME) Assay for human CYP2C19 (AID 2283113; active means hit-call score of the fitted dose curve at least 0.9, where 1 is the maximum;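 on AC50: potency for inhibition seen as loss of fluorescent signal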). The essentials: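 Recombinant insect-cell-expressed enzyme, fluorescent substrate, 1 h after chemical addition, fluorescence intensity. Baseline = acetonitrile vehicle; activity scored as signal loss. Primary HTS single concentration 10 uM, duplicate; actives retested in concentration series.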

Test [13] has as its target human CYP2B6, CYP2B6 (gene 1555) (UniProt P20813). Put plainly: NVS_ADME_hCYP2B6: NovaScreen (NVS) CYP450-related Enzyme Activity (ADME) Assay for human CYP2B6 (AID 2283101; active means hit-call score of the fitted dose curve at least 0.9, where 1 is the maximum). Summed up: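 Fluorescence-based enzyme activity of recombinant human CYP2B6, measured 1 h post-dose against acetonitrile vehicle baseline. Screened at a single concentration of 10 uM in duplicate before concentration-response follow-up.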

Test [14] deals with human CYP1A2, CYP1A2 (gene 1544) (UniProt P05177). Nature of the test: NVS_ADME_hCYP1A2: NovaScreen (NVS) CYP450-related Enzyme Activity (ADME) Assay for human CYP1A2 (AID 2283102; active means hit-call score of the fitted dose curve at least 0.9, where 1 is the maximum). The essentials: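 Fluorescence-intensity enzyme activity read-out, taken 0.5 h post-dosing, using insect-cell-derived recombinant CYP1A2 and specific fluorescent substrate. Acetonitrile served as negative control/baseline. Single-concentration duplicate screen at 10 uM, then concentration-response follow-up.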

Test [15] has as its target human CYP2D6, CYP2D6 (gene 1565) (UniProt P10635). Put plainly: NVS_ADME_hCYP2D6: NovaScreen (NVS) CYP450-related Enzyme Activity (ADME) Assay for human CYP2D6 (AID 2283107; active means hit-call score of the fitted dose curve at least 0.9, where 1 is the maximum). The essentials: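 Fluorescence intensity read 1 h post-dosing; insect-cell-expressed recombinant protein with fluorogenic substrate, no cells. Activity is scored as signal loss relative to acetonitrile baseline, first at a single 10 uM concentration in duplicate, then as concentration series for confirmed actives.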

Test [16] addresses human CYP2C9, CYP2C9 (gene 1559) (UniProt P11712). Nature of the test: NVS_ADME_hCYP2C9: NovaScreen (NVS) CYP450-related Enzyme Activity (ADME) Assay for human CYP2C9 (AID 2283108; active means hit-call score of the fitted dose curve at least 0.9, where 1 is the maximum). Summed up: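 Cell-free assay of recombinant human CYP2C9 produced in Sf9 cells, with enzyme activity read by fluorescence intensity 0.75 h after compound addition. Loss of signal versus an acetonitrile negative control indicates inhibition. Primary screen used 10 uM in duplicate; actives were retested in concentration series.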

As usually defined, the AC50 is the midpoint of the concentration-response curve, whichever way the signal moves.

Records with an inconclusive call do not appear. The source made the active and inactive calls. How the source made its calls, unless noted: active means hit-call score of the fitted dose curve at least 0.9, where 1 is the maximum; inactive means score below 0.9.

Sequence of human CYP2C9, CYP2C9 (gene 1559) (P11712 whole entry, looked up): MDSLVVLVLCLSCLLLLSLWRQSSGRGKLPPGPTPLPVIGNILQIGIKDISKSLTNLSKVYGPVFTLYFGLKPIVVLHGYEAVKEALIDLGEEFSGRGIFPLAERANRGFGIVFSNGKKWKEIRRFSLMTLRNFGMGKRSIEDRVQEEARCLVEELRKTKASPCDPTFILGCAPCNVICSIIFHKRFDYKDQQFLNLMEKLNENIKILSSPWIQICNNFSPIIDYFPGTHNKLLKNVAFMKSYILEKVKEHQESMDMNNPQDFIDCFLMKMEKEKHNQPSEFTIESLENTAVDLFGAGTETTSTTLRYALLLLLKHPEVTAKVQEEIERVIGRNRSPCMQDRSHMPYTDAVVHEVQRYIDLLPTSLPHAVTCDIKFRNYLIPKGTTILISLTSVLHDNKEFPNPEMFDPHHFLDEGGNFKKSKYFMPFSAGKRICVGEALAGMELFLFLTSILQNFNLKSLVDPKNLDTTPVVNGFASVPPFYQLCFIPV
Sequence of human Acid Phosphatase 1 (ACP1), ACP1 (gene 52) (P24666 whole entry, looked up): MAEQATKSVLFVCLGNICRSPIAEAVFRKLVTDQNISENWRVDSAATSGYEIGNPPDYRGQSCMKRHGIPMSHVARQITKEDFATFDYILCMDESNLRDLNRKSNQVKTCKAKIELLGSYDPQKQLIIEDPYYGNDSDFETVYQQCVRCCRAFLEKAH
Sequence of E-selectin (Homo sapiens) (P16581 whole entry, looked up): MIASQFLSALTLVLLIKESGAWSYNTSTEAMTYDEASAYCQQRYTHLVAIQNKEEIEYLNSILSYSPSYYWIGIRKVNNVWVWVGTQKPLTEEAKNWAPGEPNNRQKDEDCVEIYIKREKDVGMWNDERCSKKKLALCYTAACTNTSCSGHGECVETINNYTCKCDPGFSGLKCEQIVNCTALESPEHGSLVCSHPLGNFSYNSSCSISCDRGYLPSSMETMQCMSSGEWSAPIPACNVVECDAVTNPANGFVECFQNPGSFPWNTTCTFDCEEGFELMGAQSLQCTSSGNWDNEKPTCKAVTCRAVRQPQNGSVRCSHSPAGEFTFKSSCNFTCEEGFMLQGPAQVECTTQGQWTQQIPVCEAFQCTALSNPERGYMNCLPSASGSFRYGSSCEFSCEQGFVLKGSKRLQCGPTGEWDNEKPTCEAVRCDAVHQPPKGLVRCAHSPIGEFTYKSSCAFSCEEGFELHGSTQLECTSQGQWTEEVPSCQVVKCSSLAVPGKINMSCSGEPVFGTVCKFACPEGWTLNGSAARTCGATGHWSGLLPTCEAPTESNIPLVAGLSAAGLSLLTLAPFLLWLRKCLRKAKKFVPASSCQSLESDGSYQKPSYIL
Sequence of human Beta-secretase (BACE), BACE1 (gene 23621) (P56817 whole entry, looked up): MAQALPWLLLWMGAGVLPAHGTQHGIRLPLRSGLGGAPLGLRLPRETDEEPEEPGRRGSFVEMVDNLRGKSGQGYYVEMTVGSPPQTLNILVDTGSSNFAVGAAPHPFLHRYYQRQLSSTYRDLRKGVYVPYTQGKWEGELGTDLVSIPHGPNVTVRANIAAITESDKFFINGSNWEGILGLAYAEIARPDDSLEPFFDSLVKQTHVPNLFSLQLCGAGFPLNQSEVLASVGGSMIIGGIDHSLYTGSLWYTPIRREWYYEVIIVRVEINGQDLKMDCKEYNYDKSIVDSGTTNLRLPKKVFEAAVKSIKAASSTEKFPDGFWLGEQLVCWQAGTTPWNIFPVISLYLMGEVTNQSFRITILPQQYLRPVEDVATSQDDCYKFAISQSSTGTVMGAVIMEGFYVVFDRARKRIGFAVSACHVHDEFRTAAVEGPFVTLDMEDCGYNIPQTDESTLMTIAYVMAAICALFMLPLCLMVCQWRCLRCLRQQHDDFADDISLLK
Sequence of human Caspase 5 (CASP5), CASP5 (gene 838) (P51878 whole entry, looked up): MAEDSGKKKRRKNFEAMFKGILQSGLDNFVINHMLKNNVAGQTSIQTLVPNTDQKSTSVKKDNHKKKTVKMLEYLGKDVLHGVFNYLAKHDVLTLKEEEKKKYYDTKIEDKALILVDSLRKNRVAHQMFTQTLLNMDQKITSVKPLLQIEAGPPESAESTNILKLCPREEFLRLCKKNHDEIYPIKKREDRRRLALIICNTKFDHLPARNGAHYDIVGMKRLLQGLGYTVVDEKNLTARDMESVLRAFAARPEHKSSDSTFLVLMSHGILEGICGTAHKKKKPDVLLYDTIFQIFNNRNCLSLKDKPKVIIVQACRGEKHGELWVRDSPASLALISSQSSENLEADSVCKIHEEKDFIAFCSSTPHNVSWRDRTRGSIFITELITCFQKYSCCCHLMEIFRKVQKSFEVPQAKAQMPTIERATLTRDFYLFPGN
Sequence of human CYP2D6, CYP2D6 (gene 1565) (P10635 whole entry, looked up): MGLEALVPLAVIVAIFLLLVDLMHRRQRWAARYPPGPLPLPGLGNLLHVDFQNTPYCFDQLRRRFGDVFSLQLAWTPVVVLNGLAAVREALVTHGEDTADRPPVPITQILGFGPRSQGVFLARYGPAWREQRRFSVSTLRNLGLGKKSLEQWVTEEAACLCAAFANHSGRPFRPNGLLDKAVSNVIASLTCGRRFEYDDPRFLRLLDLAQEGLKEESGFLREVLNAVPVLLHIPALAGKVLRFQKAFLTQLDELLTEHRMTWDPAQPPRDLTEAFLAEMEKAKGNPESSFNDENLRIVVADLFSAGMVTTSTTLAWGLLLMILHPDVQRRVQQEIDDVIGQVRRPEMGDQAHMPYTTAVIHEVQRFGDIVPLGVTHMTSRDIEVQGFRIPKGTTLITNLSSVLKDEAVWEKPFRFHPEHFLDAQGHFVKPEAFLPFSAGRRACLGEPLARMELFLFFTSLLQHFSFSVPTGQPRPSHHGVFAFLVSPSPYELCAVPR
Sequence of human AKT serine/threonine Kinase 1 (AKT1), AKT1 (gene 207) (P31749 whole entry, looked up): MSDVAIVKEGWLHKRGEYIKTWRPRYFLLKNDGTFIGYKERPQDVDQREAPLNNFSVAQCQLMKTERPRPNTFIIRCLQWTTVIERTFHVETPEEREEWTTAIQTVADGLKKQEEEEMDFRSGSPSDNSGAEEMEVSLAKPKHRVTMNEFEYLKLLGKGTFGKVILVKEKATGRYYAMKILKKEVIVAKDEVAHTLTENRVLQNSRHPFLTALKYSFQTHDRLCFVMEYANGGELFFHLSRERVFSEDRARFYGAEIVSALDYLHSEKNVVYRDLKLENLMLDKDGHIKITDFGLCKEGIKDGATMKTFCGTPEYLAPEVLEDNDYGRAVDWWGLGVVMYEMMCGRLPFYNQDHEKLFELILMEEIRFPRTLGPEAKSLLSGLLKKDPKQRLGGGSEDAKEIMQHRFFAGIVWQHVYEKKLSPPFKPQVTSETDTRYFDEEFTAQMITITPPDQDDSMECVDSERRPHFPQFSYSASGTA
Sequence of human CYP1A2, CYP1A2 (gene 1544) (P05177 whole entry, looked up): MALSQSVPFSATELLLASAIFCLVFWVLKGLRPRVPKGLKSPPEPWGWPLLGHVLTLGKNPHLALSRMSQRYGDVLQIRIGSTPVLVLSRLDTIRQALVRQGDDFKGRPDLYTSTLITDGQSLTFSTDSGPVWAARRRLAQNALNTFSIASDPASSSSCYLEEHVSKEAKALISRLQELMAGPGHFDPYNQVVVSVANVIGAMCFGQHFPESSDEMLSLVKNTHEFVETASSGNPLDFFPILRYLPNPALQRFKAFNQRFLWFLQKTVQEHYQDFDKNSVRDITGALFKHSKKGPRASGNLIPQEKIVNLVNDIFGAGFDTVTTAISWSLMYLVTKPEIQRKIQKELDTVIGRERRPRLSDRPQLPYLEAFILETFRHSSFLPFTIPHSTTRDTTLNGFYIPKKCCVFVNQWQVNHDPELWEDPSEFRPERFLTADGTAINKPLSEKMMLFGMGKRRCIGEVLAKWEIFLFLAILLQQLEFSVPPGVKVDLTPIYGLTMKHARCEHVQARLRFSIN
Sequence of Cytochrome P450 3A4 (Homo sapiens) (P08684 whole entry, looked up): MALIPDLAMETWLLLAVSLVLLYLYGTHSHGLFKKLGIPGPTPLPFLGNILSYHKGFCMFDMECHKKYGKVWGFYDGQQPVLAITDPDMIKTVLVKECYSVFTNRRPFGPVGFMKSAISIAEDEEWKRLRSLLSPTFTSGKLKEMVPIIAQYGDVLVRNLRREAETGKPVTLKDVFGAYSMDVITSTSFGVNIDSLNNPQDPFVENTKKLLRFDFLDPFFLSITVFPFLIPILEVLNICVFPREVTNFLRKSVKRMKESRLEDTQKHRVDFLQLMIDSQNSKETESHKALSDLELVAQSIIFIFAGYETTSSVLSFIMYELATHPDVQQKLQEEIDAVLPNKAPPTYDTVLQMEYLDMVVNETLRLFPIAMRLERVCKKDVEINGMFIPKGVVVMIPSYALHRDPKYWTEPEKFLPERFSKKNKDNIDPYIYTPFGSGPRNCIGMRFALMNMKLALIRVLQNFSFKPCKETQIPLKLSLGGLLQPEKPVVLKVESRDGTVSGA
Sequence of human CYP2B6, CYP2B6 (gene 1555) (P20813 whole entry, looked up): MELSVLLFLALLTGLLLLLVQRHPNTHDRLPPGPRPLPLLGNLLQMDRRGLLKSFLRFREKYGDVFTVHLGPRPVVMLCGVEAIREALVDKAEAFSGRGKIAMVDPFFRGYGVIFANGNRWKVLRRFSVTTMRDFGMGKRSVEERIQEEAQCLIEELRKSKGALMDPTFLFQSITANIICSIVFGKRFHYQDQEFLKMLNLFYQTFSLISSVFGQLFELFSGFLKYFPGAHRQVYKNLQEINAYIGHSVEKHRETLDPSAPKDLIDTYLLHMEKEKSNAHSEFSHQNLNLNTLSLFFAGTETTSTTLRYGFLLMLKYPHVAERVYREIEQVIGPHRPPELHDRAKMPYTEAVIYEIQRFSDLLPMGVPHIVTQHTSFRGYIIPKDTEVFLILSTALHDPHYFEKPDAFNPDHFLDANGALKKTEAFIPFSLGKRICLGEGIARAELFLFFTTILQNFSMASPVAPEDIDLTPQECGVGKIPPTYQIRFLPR

Regarding `COc1cc(C=O)ccc1O`, the outcome in [1], in test [2], in test [3], in [4], in test [5] and in test [6] was inactive.

Turning to `CCCCCCCCCCO`, the outcome in test [1], in test [2], in test [3], in [4], in test [5] and in test [6] was inactive.

Regarding `Cc1cc(NC(=O)C(=O)O)cc(C)c1Oc1ccc(O)c2c1CCC2`, the result in [1], in test [2], in [3], in [4], in [5] and in [6] was inactive.

Turning to `Cc1cc(=O)[nH]c(=S)[nH]1`, the outcome in test [1], in test [2], in test [3], in test [4], in test [5] and in test [6] was inactive.

On to `NCCO`, for which the result in test [1], in test [2], in [3], in test [4], in test [5] and in test [6] was inactive. The molecule was classed as inactive in test [7], in test [8] and in test [9].

Take `Cc1cccc(C)c1O`: the outcome in test [1], in test [2], in [3], in test [4], in [5] and in test [6] was inactive.

Turning to `Cc1ccc2ncccc2c1`, the outcome in test [1], in test [2], in [3], in test [4], in [5] and in test [6] was inactive. Also, the molecule was called inactive in test [8], in test [10] and in test [11].

As to `CC(=O)OCCOCCOCCOC(C)=O`, the outcome in [1], in [2], in [3], in [4], in [5] and in test [6] was inactive.

Regarding `FC(F)(F)C(F)(F)C(F)(F)C(F)(F)C(F)(F)C(F)(F)CCI`, the result in test [1], in test [2], in test [3], in test [4], in test [5] and in [6] was inactive. In addition, in test [8], the molecule was classed as inactive.

As for `CNCc1cc(F)ccc1Oc1ccc(Cl)c(Cl)c1`, the AC50 in test [1] was 20 µM (active); in test [3], 25.7 µM (active); in test [4], 20 µM (active); in test [5], 26.1 µM (active); in [12], 1.11 µM (active). For the same molecule, the result in test [2] and in [6] was inactive.

With `CCc1c(C(=O)NN2CCCCC2)nn(-c2ccc(Cl)cc2Cl)c1-c1ccc(Br)cc1`, the AC50 in [1] is 12.3 µM (active); in test [2], 9.99 µM (active); in test [3], 11.8 µM (active); in test [4] it was 7.03 µM (active); in test [5], 7.06 µM (active); in test [6], 8.32 µM (active). Besides, the call in test [7], in test [12] and in test [10] was inactive.

Take `CCCCCCCCCCCCCCCCCC(=O)O`: the result in test [1], in [2] and in [4] was inactive. Besides, the AC50 in test [3] was 26.7 µM (active); in test [5] it was 24.1 µM (active); in [10] it was 0.719 µM (active).

For the molecule `CCCCCCCCCCCCCCCC`, the result in test [1], in [2], in [3], in test [4], in [5] and in [6] was inactive. Also, the molecule was classed as inactive in test [9].

For the molecule `CCOC(=O)CCC(=O)OCC`, the result in test [1], in [2], in test [3], in test [4], in [5] and in test [13] was inactive. Further, the molecule was called inactive in test [14], in test [15] and in test [16]. Besides, in [12], the AC50 was 15.4 µM (active).

As to `CCCCC(CC)COC(=O)CC(C(=O)OCC(CC)CCCC)S(=O)(=O)O` (centres undefined), the AC50 in [1] is 34.1 µM (active); in test [2], 38 µM (active); in [3] it was 34.8 µM (active); in test [4], 33.6 µM (active); in [5] it was 32.5 µM (active); in test [16], 3.5 µM (active). Besides, the AC50 in test [12] was 4.49 µM (active); in [10], 15.2 µM (active); in test [11] it was 1.35 µM (active).

`CC=Cc1ccc(O)c(OC)c1`: the result in test [1], in test [2], in [3], in [4], in [5] and in test [13] was inactive. Further, in test [16], the molecule was classed as inactive.

For the molecule `O=C(O)Cc1ccccc1Nc1c(Cl)cccc1Cl`, the result in test [1], in test [2], in [3], in [4], in test [14] and in [15] was inactive. For the same molecule, in [8], the result was inactive. For the same molecule, the AC50 in test [5] is 15.6 µM (active).

As to `Cc1oc(-c2ccccc2)nc1CCOc1cccc2c1ccn2CCC(=O)O`, the outcome in [1], in test [2], in test [3], in test [4], in test [5] and in test [6] was inactive. In [11], the AC50 is 9.92 µM (active).

On to `CCOC(=O)C(C)(C)Oc1ccc(Cl)cc1`, for which the outcome in test [1], in test [2], in [3], in test [4], in test [5] and in test [6] was inactive. The call in test [8] and in test [11] was inactive.
